Source: PubChem BioAssay
MBNL1-CUG inh = blocks human MBNL1 binding to CUG repeat RNA; Potency, µM (top dose mostly 57.5 µM), hits mostly inhibitors; TR-FRET MBNL1-His/biotin-(CUG)12 binding, 665/545 ratio; 280,000 tested, 0.036% active; active = well fitted inhibition curve with a large enough effect in the signal ratio, with a control signal flat, not every such curve was filed as active; inconclusive = small, poorly fitted or top-dose-only effect, or effect the other way, or a change in a side signal; inactive = no such curve, though single readings can be large or run the other way; the % refers to the signal ratio
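TR-FRET readout: Ex 340 nm, 665/545 nm emission ratio, normalized to buffer-only (basal) and MBNL1-(CUG)12 controls. Complex of MBNL1-His with Biotin-(CUG)12, compounds 92 nM–58 uM, incubated 60 min at room temperature.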
VDR inhibitor = inhibitors of human vitamin D receptor; VDR-SRC2-3 peptide fluorescence polarization, 2 h; Potency, µM, hits mostly inhibitors; 400,000 tested, 0.93% active
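Fluorescence polarization assay measuring small-molecule disruption of VDR binding to the coregulator peptide SRC2-3. Compounds were pin-transferred (23 nl) into the reagent mix and incubated 2 h at room temperature before reading.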
KCNH2 3.1 inh = KCNH2 3.1 (human) potassium channel inhibition. U2OS KCNH2 3.1, thallium flux FluxOr; active compounds read low. activity change, % (tested at about 1.8 µM). 340,000 tested, 0.95% active. AID 720553;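 active = maximum activity change below -70%; inconclusive = maximum activity change from -70% to -50%; inactive = maximum activity change above -50%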;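 note: thallium influx rate constant from kinetic fluorescence after stimulation buffer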
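Thallium flux via FluxOr fluorescence (Red40 quencher, 45 min loading) in U2OS cells virally expressing the KCNH2 3.1 isoform (1.77 x 10^8 /mL virus, overnight at 37 C). Rate constants from 2-min kinetic reads post-stimulation, normalised to positive and negative controls.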
CBFb RUNX1 block = CBF-beta/RUNX1 interaction disruption; AlphaScreen CBFb-His/RUNX1-biotin binding, biochemical; Q01196+Q13951; Potency, µM (doses to about 59.8 µM), hits mostly inhibitors; 230,000 tested, under 10 active
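Bead-based AlphaScreen assay; binding partners His-tagged CBF-beta and biotinylated RUNX1 at 30 nM each. Compound exposure 15 min after a 20-min protein preincubation; bead step 90 min; all steps at room temperature.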
PLK1 PBD block = PLK1 (human) polo-box domain binding inhibition | P53350 | Plk1 PBD binding of FITC phosphopeptide, fluorescence polarization | Potency, µM, most hits filed as inhibitors | 360,000 tested, 2.8% active | AID 720504; note: series mostly up to about 57 µM; nearly all actives have a fitted effect of over 65% in size
Target sequence (P53350 whole entry, looked up, the tested form may be a part): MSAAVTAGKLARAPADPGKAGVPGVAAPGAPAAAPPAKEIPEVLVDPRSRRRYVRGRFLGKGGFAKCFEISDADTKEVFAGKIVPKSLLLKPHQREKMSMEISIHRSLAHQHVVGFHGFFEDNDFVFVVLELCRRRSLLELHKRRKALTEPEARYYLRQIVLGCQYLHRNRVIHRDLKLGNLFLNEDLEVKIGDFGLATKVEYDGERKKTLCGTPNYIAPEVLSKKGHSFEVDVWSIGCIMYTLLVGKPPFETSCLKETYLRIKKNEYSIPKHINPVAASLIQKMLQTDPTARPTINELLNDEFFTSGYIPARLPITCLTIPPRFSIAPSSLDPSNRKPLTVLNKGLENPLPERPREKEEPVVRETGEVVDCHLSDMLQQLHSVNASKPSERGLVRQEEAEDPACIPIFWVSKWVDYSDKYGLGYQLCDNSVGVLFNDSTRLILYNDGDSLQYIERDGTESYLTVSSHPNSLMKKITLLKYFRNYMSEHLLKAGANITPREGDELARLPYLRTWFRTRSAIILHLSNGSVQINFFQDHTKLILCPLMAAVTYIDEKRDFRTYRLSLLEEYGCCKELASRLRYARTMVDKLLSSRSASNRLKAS
KCNH2 WT inh = KCNH2 (human, wildtype) channel inhibition. Q12809. U2OS, BacMam KCNH2, thallium flux FluxOr; active compounds read low. activity change, % at 1.84 µM. 340,000 tested, 0.37% active. AID 720551;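 active = maximum activity change below -70%; inconclusive = maximum activity change between -70% and -50%; inactive = maximum activity change above -50%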
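U2OS cells transduced with wild-type KCNH2 virus are loaded with FluxOr dye for 45 min, and thallium flux is measured in kinetic reads before and after stimulation buffer. Rate constants are normalized to DMSO controls.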
Numbers stand for hits; [ ] = another dose, or the depositor's remark. The list is not random: actives were taken first. Their share in the collection is about 3.8%. Unless noted, calls come from the whole dose curve; as a rule, active = well fitted curve in the direction sought with a large enough effect; inconclusive = small, poorly fitted or top-dose-only effect, or another doubt; inactive = no such curve, though single readings can be large; an effect the other way counts as inactive or inconclusive.

For CCCCCCCCCCCCCCCC(=O)C1=C(O)C(CO)OC1=O (stereo unspecified) the results were VDR inhibitor 14.1µM and CBFb RUNX1 block inactive.
CC1(C)Cc2c(c(-c3ccco3)nc3sc4c(NCC5CCCO5)ncnc4c23)CO1 (stereo unspecified) was read as MBNL1-CUG inh inactive, VDR inhibitor 89µM, KCNH2 3.1 inh inactive, CBFb RUNX1 block inactive, PLK1 PBD block inconclusive and KCNH2 WT inh inactive.
`CC(=O)Nc1ccc(SC[C@H](CC(C)C)N2CCN(CCc3ccccc3)CCC2=O)cc1` gave MBNL1-CUG inh inactive, VDR inhibitor inactive, KCNH2 3.1 inh inconclusive, CBFb RUNX1 block inactive, PLK1 PBD block 18.9µM and KCNH2 WT inh inactive.
O=c1c2oc3ccccc3c2n(Cc2ccccc2Cl)c(=O)n1Cc1ccco1 was read as VDR inhibitor inactive.
Screening CCC(C(=O)Nc1nc(C)c(C)s1)c1ccccc1 (stereo unspecified) returned MBNL1-CUG inh inactive, VDR inhibitor inactive, KCNH2 3.1 inh inactive, PLK1 PBD block inactive and KCNH2 WT inh inactive.
Screening CC(C)NS(=O)(=O)c1ccc2[nH]c3nc(SCC(=O)Nc4ccc(F)c(F)c4)nnc3c2c1 returned VDR inhibitor inactive.
Cn1cc(C(=O)NCCc2ccccc2)c(=O)c2cc(S(=O)(=O)N3CCOCC3)ccc21 was read as VDR inhibitor inconclusive, KCNH2 3.1 inh inactive, PLK1 PBD block 29.9µM and KCNH2 WT inh inactive.
`Brc1ccc(CN2C3=NCCCN3c3ccccc32)cc1` gave MBNL1-CUG inh inactive, VDR inhibitor inactive, KCNH2 3.1 inh -75, CBFb RUNX1 block inactive, PLK1 PBD block inconclusive and KCNH2 WT inh inactive.
For CCOc1ccc(-c2nnc3sc(COc4ccccc4)nn23)cc1 the results were MBNL1-CUG inh inactive, VDR inhibitor inactive, KCNH2 3.1 inh inactive, CBFb RUNX1 block inactive, PLK1 PBD block inactive and KCNH2 WT inh inactive.
For Cc1nc(NC(=O)CSc2nnc(C3CC3)n2C)sc1C the results were MBNL1-CUG inh inactive, VDR inhibitor inactive, KCNH2 3.1 inh inactive, PLK1 PBD block inactive and KCNH2 WT inh -254.
Screening Cc1ccc(Cn2c(C(=O)O)c(CNC3CCCC3)c3ccc(C)cc32)cc1 returned VDR inhibitor inactive.
For N#CC(C#N)=C1C=CC=CN1/C(=C\c1ccccc1Cl)C(=O)c1ccccc1 the results were MBNL1-CUG inh inactive, VDR inhibitor inconclusive, KCNH2 3.1 inh inactive, CBFb RUNX1 block inactive, PLK1 PBD block 1.7µM and KCNH2 WT inh inactive.
CC(C)(C)C(=O)Nc1cccc(C(=O)c2cccc(NC(=O)C(C)(C)C)c2)c1 was read as MBNL1-CUG inh inactive, VDR inhibitor inactive, KCNH2 3.1 inh inactive, CBFb RUNX1 block inactive, PLK1 PBD block 24µM and KCNH2 WT inh inactive.
`CC1CCN(c2ccc(S(=O)(=O)N3CCC(C)CC3)cc2N)CC1` gave MBNL1-CUG inh inactive, VDR inhibitor inactive, KCNH2 3.1 inh inactive, PLK1 PBD block inactive and KCNH2 WT inh inactive.
Screening O=C(CC12CC3CC(CC(C3)C1)C2)N/N=C/c1ccncc1 returned MBNL1-CUG inh inactive, VDR inhibitor inconclusive, KCNH2 3.1 inh inactive, CBFb RUNX1 block inactive, PLK1 PBD block 26.7µM and KCNH2 WT inh inactive.
COc1ccc(C=NNc2ccc(S(=O)(=O)Nc3ccccc3C(=O)O)cc2[N+](=O)[O-])c(OC)c1 was read as VDR inhibitor 89µM, KCNH2 3.1 inh inactive, PLK1 PBD block 30µM and KCNH2 WT inh inactive.
Screening CC1=C(c2ccc(C)c(C)c2)S(=O)(=O)N=C1N1CCC(C(=O)N2CCC(C)CC2)CC1 returned VDR inhibitor inactive.
CCOc1ccccc1NC(=O)C(C)Sc1nc(-c2ccccc2)c(C#N)c(=O)[nH]1 (stereo unspecified) was read as VDR inhibitor inactive.
Screening CS(=O)c1ccccc1O (stereo unspecified) returned MBNL1-CUG inh inactive, VDR inhibitor inactive, KCNH2 3.1 inh inactive, CBFb RUNX1 block inactive, PLK1 PBD block inactive and KCNH2 WT inh inactive.
COc1cccc(-n2c(=S)sc3c(=O)n(-c4ccccc4OC)c(=S)[nH]c32)c1 was read as MBNL1-CUG inh inactive, VDR inhibitor inactive, KCNH2 3.1 inh inactive, CBFb RUNX1 block inactive, PLK1 PBD block inconclusive and KCNH2 WT inh inactive.
CCc1nn(CC(=O)N(C)Cc2ccccc2)c(=O)c2cc3sccc3n12 was read as VDR inhibitor inactive.
`COc1cc(-c2noc(-c3ccc(NCc4cccnc4)c([N+](=O)[O-])c3)n2)cc(OC)c1OC` gave VDR inhibitor inactive.
Screening COc1ccc(NC(=O)CN2C(=O)COc3ccc(S(=O)(=O)N4CCCCC4)cc32)cc1Cl returned VDR inhibitor inactive.
`O=C1N/C(=N/O)S/C1=C/c1cccnc1` gave MBNL1-CUG inh inconclusive, VDR inhibitor inactive, KCNH2 3.1 inh inactive, CBFb RUNX1 block inactive, PLK1 PBD block 24µM and KCNH2 WT inh inactive.
`Cn1c(CNC(=O)c2ccc(F)cc2)nc2ccccc21` gave MBNL1-CUG inh inactive, VDR inhibitor 79µM, KCNH2 3.1 inh inactive, CBFb RUNX1 block inactive, PLK1 PBD block 27µM and KCNH2 WT inh inactive.
For COc1ccc(C(c2c(C)[nH][nH]c2=O)c2c(C)[nH][nH]c2=O)cc1Br the results were MBNL1-CUG inh inactive, VDR inhibitor inconclusive, KCNH2 3.1 inh inactive, PLK1 PBD block 24µM and KCNH2 WT inh inactive.
O=C(NCc1ccccc1)C1CCCN(S(=O)(=O)c2cccc3nonc23)C1 (stereo unspecified) was read as MBNL1-CUG inh inactive[11.5 µM], VDR inhibitor inactive, KCNH2 3.1 inh inactive, CBFb RUNX1 block inactive, PLK1 PBD block inactive and KCNH2 WT inh inactive.
For CCc1ccccc1Nc1nn2c(=O)c3ccc(C(=O)NCc4cccs4)cc3nc2s1 the results were VDR inhibitor inactive.
Screening CCN(CC)S(=O)(=O)c1ccc(C(=O)NCc2ccc3c(c2)OCO3)cc1 returned MBNL1-CUG inh inactive, VDR inhibitor inactive, KCNH2 3.1 inh inactive, CBFb RUNX1 block inactive, PLK1 PBD block 21µM and KCNH2 WT inh inactive.
For CCOC(=O)c1scc(-c2ccc(C)cc2)c1S(=O)(=O)Nc1ccc(OC)c(Cl)c1 the results were VDR inhibitor inactive.
Cc1ccc(S(=O)(=O)N2CCC(C(=O)N(C)C3CCS(=O)(=O)C3)CC2)cc1 (stereo unspecified) was read as MBNL1-CUG inh inactive, VDR inhibitor inactive, KCNH2 3.1 inh inactive, CBFb RUNX1 block inactive, PLK1 PBD block 6µM and KCNH2 WT inh inactive.
For COCCNC(=O)C1CCN(C(=O)c2cc3sccc3n2Cc2ccc(F)cc2)CC1 the results were MBNL1-CUG inh inactive, VDR inhibitor inactive, KCNH2 3.1 inh inactive, CBFb RUNX1 block inactive, PLK1 PBD block inactive and KCNH2 WT inh inactive.
Screening O=C(COC(=O)c1cc(-c2cccs2)nc2ccccc12)NCc1ccco1 returned MBNL1-CUG inh inconclusive, VDR inhibitor inactive, KCNH2 3.1 inh inactive, CBFb RUNX1 block inactive, PLK1 PBD block inconclusive and KCNH2 WT inh inactive.
For COCCCn1c(SCC(=O)Nc2sc3c(c2C#N)CCCC3)nnc1-c1ccncc1 the results were MBNL1-CUG inh inactive, VDR inhibitor inactive, KCNH2 3.1 inh inactive, CBFb RUNX1 block inactive, PLK1 PBD block 27µM and KCNH2 WT inh inactive.
